The assay in a line: Nuclear factor erythroid 2-related factor 2/antioxidant responsive element (Nrf2/ARE) small molecule agonists: qHTS cell viability counter screen in human keratinocytes (AID 1919968). Also: nearly all actives have a fitted effect of over 55% in size. The method in brief: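 Cytotoxicity was multiplexed with the Nrf2/ARE luciferase assay in the same wells. Stably transfected HaCaT keratinocytes were treated with test compounds for 23 h at 37 C. Cell viability was then measured by CellTiter-Fluor fluorescence.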

Molecules are shown by their SMILES. Several values for one entry are separate records, joined by “and”; a condition that tells them apart may be missing. Equal entries are not always repeated. Records with an inconclusive call do not appear. Entries that show only a call come without a potency. Values without a mark were called inactive. Activity calls are given as the source filed them. Calls follow the shape of the dose curve; as a rule, active = well fitted cell-killing curve with a large enough effect in the repeat runs; inconclusive = weak or mixed curves, or effect the other way; inactive = flat fitted curve, though single readings scatter. Numbered stars: 1 amine (or outer) side, 2 acyl side, 3 side chain; on linkers, the order of the positions; unused ones are H or OH. Bridge positions count the residues as written; N and C are the ends. Square brackets hold non-standard residues; d marks the D form. Peptide text beside a SMILES is read from it. I, II: the chains in the order shown. Actinocin(9to1) = Cc1c2oc3c(C)ccc(C(=O)[*:1])c3nc-2c(C(=O)[*:2])c(N)c1=O; NMeV = CN[C@H](C(=O)O)C(C)C; Sar = CNCC(=O)O
Potency is read from the fitted curve at half-maximal effect.

As to `COC(OC)C(C)c1ccccc1` (centres undefined), the Potency entry is “inactive”. `OCCOCCOCCOCCOCCO`: the Potency entry is “inactive”. The same measure, in the same setting: as for `c1ccc2c(c1)ccc1ncccc12`, the entry is “inactive”.

With `C=CCCCCCCCCCCCCCCCC`, the activity change, negative = cytotoxicity was 2.1% [at 8.39 µM]. With `O=[N+]([O-])c1ccc2nc[nH]c2c1`, the Potency result is “inactive”.

In the case of `CCOC(=O)CC(C)=O`, the Potency result is “inactive”. Same read-out and setting: next, `CC1CCc2nccnc21` (centres undefined): “inactive”. On the same count and under the same terms, next, `CC(C)(c1cc(Br)c(O)c(Br)c1)c1cc(Br)c(O)c(Br)c1`: 43.1 µM (active) and 38.5 µM (active); `Cn1cnc2c1c(=O)[nH]c(=O)n2C`: “inactive”. On to `C[Si](C)O[Si](C)C`, for which the Potency entry was “inactive”. Still for that read-out and setting: next, `O=c1cc(CO)occ1O`: “inactive”. For `C[C@H]1C[C@@H](O)CC(C)(C)C1`, the Potency entry is “inactive”.

As for `O=C(O)c1ccc(C(=O)O)c(C(=O)O)c1`, the Potency entry is “inactive”. Still for that read-out and setting: as for `C=C(C)C(=O)OCCC(C)OC(=O)C(=C)C` (centres undefined), the entry is “inactive”; as for `CCCCOCCOCCOCCO`, “inactive”.

As to `NCCNCCNCCN`, the Potency entry was “inactive”. Still for that read-out and setting: next, `O=C(O)c1cc2ccccc2cc1O`: “inactive”; `CC/C=C\CCOC(=O)C(C)C`: “inactive”; `CCCCCCCCCCCCCCCC[N+](C)(C)CC`: 54.6 µM (active).

On to `OCCOCCN1CCN(C2=Nc3ccccc3Sc3ccccc32)CC1`, for which the Potency entry was “inactive”. Still for that read-out and setting: next, `O=S(=O)(O)c1ccccc1O`: “inactive”.

`Cn1cc(S(C)=O)c(=O)c2ccc(F)cc21` (centres undefined): the Potency entry was “inactive”.

Consider `NS(=O)(=O)c1cc2c(cc1Cl)NC(CC1CCCC1)NS2(=O)=O` (centres undefined), for which the Potency entry was “inactive”. Same read-out and setting: next, `CC(C(=O)O)c1cccc(C(=O)c2ccccc2)c1` (centres undefined): “inactive”; `CNC(=O)NC`: “inactive”; `CC(C)c1cccc(O)c1`: “inactive”. Regarding `COC(=O)OC`, the Potency entry is “inactive”.

Turning to `CC1=CC(=O)NS(=O)(=O)O1`, the Potency entry is “inactive”.

For `Oc1ccc2cc(SSc3ccc4cc(O)ccc4c3)ccc2c1`, the Potency result was “inactive”. On to `Cc1ccc(S(=O)(=O)NC2CCCCC2)cc1`, for which the Potency entry is “inactive”. Still for that read-out and setting: as for `O=C(O)/C=C/c1ccccc1`, the entry is “inactive”; as for `O=c1[nH]cnc2[nH]ncc12`, “inactive”. As to `CCCO`, the Potency result was “inactive”. The same measure, in the same setting: next, `CS(C)(=O)=O`: “inactive”; `CC(C)(C)NC(=O)[C@@H]1CN(Cc2cccnc2)CCN1C[C@@H](O)C[C@@H](Cc1ccccc1)C(=O)N[C@H]1c2ccccc2C[C@H]1O`: “inactive”; `Cc1ccc(/C(=C\CN2CCCC2)c2ccccn2)cc1`: “inactive”.

On to `CCCCCCCCCCCC(=O)N(C)CC(=O)O`, for which the Potency result is “inactive”.

`O=C(C(=O)c1ccccc1)c1ccccc1`: the Potency result was “inactive”. Take `C=C1C[C@H]2[C@@H]3C=C(C)C4=CC(=O)CC[C@]4(C)[C@H]3CC[C@]2(C)[C@@]1(OC(C)=O)C(C)=O`: the Potency result is “inactive”.

Take `O=S(=O)(O)c1ccccc1`: the Potency result is “inactive”. For `CC(C)NCC(O)COc1cccc2ccccc12` (centres undefined), the Potency result was “inactive”. The same measure, in the same setting: as for `CCN(CC)CCOc1ccc(/C(=C(\Cl)c2ccccc2)c2ccccc2)cc1`, the figure is 22.1 µM (active) and 29.8 µM (active); as for `CCSC(=O)N(CC(C)C)CC(C)C`, “inactive”; as for `CCCN[C@H]1CCc2nc(N)sc2C1`, “inactive”. Same read-out and setting: as for `O=C(Oc1ccccc1)c1ccc(O)cc1`, the entry is “inactive”.

For the compound `O=C(c1ccc(OCCN2CCCCC2)cc1)c1c(-c2ccc(O)cc2)sc2cc(O)ccc12`, the Potency is 34.4 µM (active) and 30.6 µM (active). Same read-out and setting: as for `CCN(CC)CCNC(=O)c1ccc(N)cc1`, the entry is “inactive”; as for `Cc1c2oc3c(C)ccc(C(=O)N[C@@H]4C(=O)N[C@H](C(C)C)C(=O)N5CCC[C@H]5C(=O)N(C)CC(=O)N(C)[C@@H](C(C)C)C(=O)O[C@@H]4C)c3nc-2c(C(=O)N[C@@H]2C(=O)N[C@H](C(C)C)C(=O)N3CCC[C@H]3C(=O)N(C)CC(=O)N(C)[C@@H](C(C)C)C(=O)O[C@@H]2C)c(N)c1=O` (I: T[dV]P[Sar][NMeV] / II: T[dV]P[Sar][NMeV]; ester I:1-I:C, II:1-II:C; linker I:N-II:N via Actinocin(9to1)), 0.0421 µM (active).

For the compound `CCCOC(C(=O)OC1CCN(C)CC1)(c1ccccc1)c1ccccc1`, the Potency result is “inactive”.

Values taken from PubChem BioAssay (Tox21).
